Assay results from PubChem BioAssay (NCATS).
Several values for one entry are separate records, joined by “and”; a condition that tells them apart may be missing. Equal values may be shown once. Records with an inconclusive call do not appear. Values without a mark were called inactive. Activity calls are given as the source filed them. Calls follow the shape of the dose curve; as a rule, active = well fitted curve in the direction sought with a large enough effect; inconclusive = small, poorly fitted or top-dose-only effect, or another doubt; inactive = no such curve, though single readings can be large; an effect the other way counts as inactive or inconclusive.

Tests used:
[1] = qHTS Assay for Identifying Gametocytocidal Compounds (AID 743244);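 as to max response: % is scaled to controls: 0 for no effect and ±100 for the full control effect; actives lower the fluorescent signal which means gametocytes are killed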; conditions: P. falciparum 3D7 stage III-V gametocytes, alamarBlue, 72 h; max response: active compounds read low
Procedure, shortened: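 3D7 gametocytes, stages III–V, 20,000/well; cpd 72 h, 37 °C/5% CO2; + alamarBlue 24 h; fluor. Ex 525/Em 598.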

[2] = qHTS assay for measurement of the activity of small molecule inhibitors on Zika virus induced Caspase-3 activity in human iPSC derived neural progenitor cells (hNPCs) (AID 1224857); also: nearly all actives have a fitted effect of over 65% in size; as to activity change, negative = inhibition: % of control where 0% means no effect
Procedure, shortened: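 Cells were plated at 350 per well and grown 16 to 20 hours. Compound pretreatment lasted one hour, after which ZIKV (2 FFU/cell) was added for 6 hours. Percent inhibition was normalized between uninfected and infected controls.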
Potency is read from the fitted curve at half-maximal effect.

| SMILES | max response [1] | activity change, negative = inhibition [2] | Potency [2] | Potency [1] |
| --- | --- | --- | --- | --- |
| CCN[C@@H]1C[C@H](N)[C@@H](OC2OC(CN)=CCC2N)[C@H](O)[C@H]1O[C@H]1OC[C@](C)(O)[C@H](NC)[C@H]1O (stereo partly drawn) | 13.5% | 22% [at 0.568 µM] | – | – |
| CC(C)CCCC(C)N (stereo not drawn) | 6.57% | – | inactive | – |
| CCCCC(CC)COC(=O)/C=C/c1ccc(OC)cc1 (stereo not drawn) | 11.8% | – | inactive | – |
| C=CCN1CCc2nc(N)sc2CC1 | 14.4% | – | inactive | – |
| CN1CCc2cccc3c2[C@H]1Cc1ccc(O)c(O)c1-3 | – | – | inactive | 3.98 µM (active) |
| CC1CCc2c(N3CCC(O)CC3)c(F)cc3c(=O)c(C(=O)O)cn1c23 (stereo not drawn) | 21.4% | – | inactive | – |
| CCNC(=O)NCc1cccc(Cl)c1 | 8.55% | – | inactive | – |
| Cc1cccc(C)c1NC(=O)c1ccccc1C(=O)O | -7.1% | – | inactive | – |
| CC(C)[N+](C)(C)CC(O)COc1cccc2ccccc12 (stereo not drawn) | -10.5% | – | inactive | – |
| Cc1cc(CC(=O)O)c(C)n1-c1ccc(Cl)cc1 | -9.92% | – | inactive | – |
| C[C@@]12C(=O)OC(=O)[C@]1(C)C1CCC2O1 | -5.31% | – | inactive | – |
| CN1CCN(c2c(F)cc3c(=O)c(C(=O)O)cn4c3c2SCC4)CC1 | 9.27% | – | inactive | – |
| CCc1oc2ccccc2c1C(=O)c1cc(I)c(O)c(I)c1 | 0.665% | – | inactive | – |
| CC(C)Cn1cnc2c1c(=O)n(C)c(=O)n2C | -4.05% | – | inactive | – |
| N[C@H](C(=O)O)[C@@H](O)c1ccc(O)c(O)c1 | 1.39% | – | inactive | – |
| OCCOCCN1CCN(C2=Nc3ccccc3Sc3ccccc32)CC1 | -0.0618% | – | inactive | – |
| NS(=O)(=O)c1cc(C(=O)O)cc(N2CCCC2)c1Oc1ccccc1 | -3.9% | – | inactive | – |
| CN1CCN(CCC(=O)N2c3ccccc3Sc3ccc(C(F)(F)F)cc32)CC1 | 2.75% | – | inactive | – |
| O=C(N/N=C/c1ccc([N+](=O)[O-])o1)c1ccc(O)cc1 | – | – | inactive | 1.12 µM (active) |
| CCc1cc(Cl)c(OC)c(C(=O)NC[C@@H]2CCCN2CC)c1O | -8.19% and -10.7% and 19.5% | – | inactive | – |

| SMILES | max response [1] | activity change, negative = inhibition [2] | Potency [2] | Potency [1] |
| --- | --- | --- | --- | --- |
| CCC1NC(=O)c2cc(S(N)(=O)=O)c(Cl)cc2N1 (stereo not drawn) | 5.58% | – | inactive | – |
| O=C(CCCN1CC=C(n2c(=O)[nH]c3ccccc32)CC1)c1ccc(F)cc1 | 7.51% | – | inactive | – |
| CC(C)Cc1ccc(CC(=O)O)cc1 | 6.47% | – | inactive | – |
| COc1ccccc1N1CCN(CCCCNC(=O)c2ccc(-c3ccc(C(C)=O)cc3)cc2)CC1 | 3.48% | – | inactive | – |
| COc1ccc(C(=O)c2ccccc2O)c(O)c1 | 14.9% | – | inactive | – |
| NC1CCN(c2nc3c(cc2F)c(=O)c(C(=O)O)cn3-c2ccc(F)cc2F)C1 (stereo not drawn) | -5.91% | – | inactive | – |
| CCCCNc1ccc(C(=O)OCCOCCOCCOCCOCCOCCOCCOCCOCCOC)cc1 | -1.52% | – | inactive | – |
| c1ccc(-c2nc[nH]c2-c2ccccc2)cc1 | -4.96% | – | inactive | – |
| CCC(C(=O)OCCOCCN(CC)CC)c1ccccc1 (stereo not drawn) | 6.25% | – | inactive | – |
| CC(=C(CCOC(=O)C(C)C)SSC(CCOC(=O)C(C)C)=C(C)N(C=O)Cc1cnc(C)nc1N)N(C=O)Cc1cnc(C)nc1N | -5.02% | – | 11.2 µM (active) | – |
| Nc1nc(-c2ccccc2)c(Br)c(=O)[nH]1 | -0.157% | – | inactive | – |
| Cc1cc(C)cc(OCC2CNC(=O)O2)c1 (stereo not drawn) | -6.82% | – | inactive | – |
| O=C1c2cccc3c2[C@H](CCC3)CN1[C@@H]1CN2CCC1CC2 | -7.45% | – | inactive | – |
| OC[C@H]1O[C@@H](Oc2ccc(O)cc2)[C@H](O)[C@@H](O)[C@@H]1O | 0.374% | – | inactive | – |
| CCOC(=O)C(C#N)=C(c1ccccc1)c1ccccc1 | -6.54% | – | inactive | – |
| Cc1nc(-c2ccc(Cl)cc2)oc1COC(C)(C)C(=O)O | -2.69% | – | inactive | – |
| CCCCCCCCCCCCSCCOCCO | 3.73% | – | inactive | – |
| CC(=O)Nc1ccc(OCC(O)CNC(C)C)cc1 (stereo not drawn) | -2.82% | – | inactive | – |
| O=[N+]([O-])c1cccc(S(=O)(=O)NCCNS(=O)(=O)c2cccc([N+](=O)[O-])c2)c1 | 1.36% | – | inactive | – |
